Source: PubChem BioAssay
Some of the results follow. The source made the active and inactive calls.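 How the source made its calls: active means dye signal at least 3 control SD above or below untreated wells in both duplicates, raw fluorescence within 3, either direction; inactive means the rest.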

experiment: nonspecific thallium flux effects in parental HEK293 cells, confirmation, counter-screen for Kir2.1 inhibitor project, cell-based, FluxOR thallium flux, duplicate, single concentration (AID 2105); conditions: FluxOR thallium flux fluorescence, at 10 µM; 0% = unstimulated blank wells;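 on FluxOR signal as % of negative control (100 = no effect): percent is based on the flux ratio of peak minus minimum fluorescence over baseline F0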

Row | Structure (SMILES) | FluxOR signal as % of negative control (100 = no effect) | outcome
1 | Cc1[nH]n(-c2cccc(Cl)c2)c(=O)c1/C=N/n1c(C)nc2ccccc2c1=O | 145% (active) | 
2 | Cc1[nH][nH]c(=O)c1C(c1ccc(-c2ccc(Cl)cc2)o1)c1c(C)[nH][nH]c1=O |  | inactive
3 | O=C(NCc1ccc2c(c1)OCO2)C12CC3CC(CC(C3)C1)C2 |  | inactive
4 | CCn1c(O)c(N=NC2=NC(=O)CS2)c2cc(C)ccc21 | 160% (active) | 
5 | Cc1cccc(NC(=O)CSC(N)=O)c1C |  | inactive
6 | O=C(NCc1ccc2c(c1)OCO2)c1ccc(Cl)s1 |  | inactive
7 | Cc1ccc(NC(=O)C2CC2c2ccccc2)cc1 (centres undefined) |  | inactive
8 | N#Cc1c(-c2ccccc2)nc(SCc2cccc(C(F)(F)F)c2)[nH]c1=O | 58% (active) | 
9 | O=C(NC(Nc1nc2ccc([N+](=O)[O-])cc2s1)(C(F)(F)F)C(F)(F)F)c1ccccc1 |  | inactive
10 | CCn1c2ccccc2c2cc(NC(=O)CNC)ccc21 |  | inactive
11 | CCOC(=O)c1c(NC(=S)NC)sc2c1CCCC2 | 196% (active) | 
12 | Cc1cccc(NC(=O)c2nc(S(=O)(=O)Cc3ccccc3)ncc2Cl)c1 |  | inactive
13 | CC(NC(=O)Nc1ccccc1)c1ccccc1 (centres undefined) |  | inactive
14 | CC(=O)N(C1=C(Cl)C(=O)c2ccccc2C1=O)c1ccc(C(=O)O)cc1 |  | inactive
15 | Cc1ccc(/C=N/NC(=O)c2cc3ccccc3cc2O)o1 | 414% (active) | 
16 | CSc1nnc(NC(=O)c2nc(S(=O)(=O)Cc3ccc(C)cc3)ncc2Cl)s1 |  | inactive
17 | CC1=C/C(=N\OS(=O)(=O)c2ccccc2)C=CC1=O |  | inactive
18 | O=C(Nc1ccc(Oc2ccccc2)cc1)c1ccco1 |  | inactive
19 | C/C(=N\NC(=O)c1ccoc1C)c1ccccc1O |  | inactive
20 | CCc1ccc(NC(=O)C(=O)NNC(=O)c2cccs2)cc1 | 310% (active) | 

Row | Structure (SMILES) | FluxOR signal as % of negative control (100 = no effect) | outcome
21 | COc1cccc(NC(=O)C2C(c3ccccc3)C2(Cl)Cl)c1 (centres undefined) |  | inactive
22 | CS(=O)(=O)c1sc(C(=O)NC(=S)Nc2ccc(OC(F)(F)F)cc2)c2c1C=CCC2 |  | inactive
23 | CCOC(=O)c1sc(=S)n2c1[nH]c(=O)c1ccc(C(=O)OC)cc12 | 174% (active) | 
24 | N=c1c2c(-c3ccccc3)c(-c3ccccc3)n(Cc3ccccc3)c2ncn1CCCO |  | inactive
25 | CCCc1nc2sc3c(c2c(=O)n1NC(=O)CCCl)CCCC3 |  | inactive
26 | CCc1ccc(-c2nn(-c3ccccc3)cc2CSC(=N)N)cc1 |  | inactive
27 | CCn1c(=S)[nH]c2sc3c(c2c1=O)CCCCC3 | 402% (active) | 
28 | S=C(NCc1ccc(Cl)cc1)NC12CC3CC(CC(C3)C1)C2 |  | inactive
29 | COc1ccc(NC(=O)/C(Cl)=C(/Cl)S(=O)Cc2ccc(C)cc2)cn1 (centres undefined) |  | inactive
30 | CCC1(C)Cc2c(sc3nnn(CC(=O)Nc4ccc(Cl)cc4)c(=O)c23)CO1 (centres undefined) |  | inactive
31 | FC(F)(F)c1cccc(NC(=S)Nc2cccc(Cl)c2)c1 |  | inactive
32 | COc1ccc(C(=O)Nc2ncc3c(n2)-c2ccccc2CC3)cc1 |  | inactive
33 | CC(NC(=O)Nc1cccc([N+](=O)[O-])c1)c1ccc2c(c1)OCO2 (centres undefined) |  | inactive
34 | Cc1ccc2nc(C)c3c(c2c1)N(c1ccccc1)CC3 |  | inactive
35 | CCn1cc(CN2CCC(C(=O)Nc3cccc(-c4cccc(Cl)c4)c3)CC2)cn1 |  | inactive
36 | Oc1c(Cl)cc(Cl)cc1/C=N/c1ncn[nH]1 |  | inactive
37 | Cc1cc2oc3ccc(NCCC4CCCN4C)cc3c(=O)c2cc1C (centres undefined) | 67.5% (active) | 
38 | CCC1(C)Cc2c(sc3[nH]c(=S)n(Cc4ccccc4)c(=O)c23)CO1 (centres undefined) | 527% (active) | 
39 | Cc1cccc(NC(=S)NC(=O)c2ccc(Br)o2)c1 | 170% (active) | 
